Assay results: PubChem BioAssay (NCI)
The panel holds about 83,000 compounds, 20% with a hit somewhere; the sample as a whole holds those more often.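 The endpoint reported here, percent growth, reads 100 for growth as untreated, 0 for no net growth and -100 for all cells dead.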 A number with no mark means an inactive call. Active and inactive are the calls of the source. The calls were made as follows: active = growth percent below 10; inactive = the rest.

Key:
Experiment in all cases: NCI-60 one-dose screen, 48 h (100 = growth as untreated, 0 = no growth, -100 = all killed)
Conditions in all cases: 10 µM unless noted
RPMI-8226 leukemia = system: RPMI-8226 leukemia
OVCAR-8 ovarian = system: OVCAR-8 ovarian
OVCAR-5 ovarian = system: OVCAR-5 ovarian
OVCAR-4 ovarian = system: OVCAR-4 ovarian
SK-OV-3 ovarian = system: SK-OV-3 ovarian
IGROV1 ovarian = system: IGROV1 ovarian
OVCAR-3 ovarian = system: OVCAR-3 ovarian
HS 578T breast = system: HS 578T breast
NCI/ADR-RES ovarian = system: NCI/ADR-RES ovarian

Row | SMILES | growth (RPMI-8226 leukemia) | growth (OVCAR-8 ovarian) | growth (OVCAR-5 ovarian) | growth (OVCAR-4 ovarian) | growth (SK-OV-3 ovarian) | growth (IGROV1 ovarian) | growth (OVCAR-3 ovarian) | growth (HS 578T breast) | growth (NCI/ADR-RES ovarian)
1 | Cc1cc(Cl)nc(N(CCCNc2ccnc3cc(Cl)ccc23)Cc2ccccn2)n1 | 1.09% (active) | 33.8% | 56% | 41.4% | 65% | 44.1% | 62.8% | 78.6% | 32.2%
2 | O=S(=O)(Nc1ccsc1-c1nc(-c2ccccc2)no1)c1cc(Cl)cc(Cl)c1 | 82.6% |  | 86.5% | 93.8% | 83.3% | 100% | 96.7% | 94.1% | 94%
3 | COc1ccc(-c2cc(-c3ccc(Nc4nc(Nc5ccccc5)nc(Nc5ccc(Cl)cc5)n4)cc3)nc(N)c2C#N)cc1 | -29.6% (active) | 31.9% | -38.7% (active) |  | 86.8% | -18.4% (active) | -96.1% (active) |  | 2.12% (active)
4 | CN(C)c1cnccn1 | 65.2% | 92.5% | 114% | 82.3% | 90.9% | 91.1% | 104% |  | 88.6%
5 | Cc1ccc(O)c(C(=O)c2ccccc2Cl)c1 | 112% | 97.6% | 85% | 91.9% | 112% | 102% | 118% |  | 89%
6 | CNC(=O)c1c(NC(=O)c2ccc(C(C)(C)C)cc2)sc2c1CCC(=O)C2 | -20.6% (active) | 15.7% | 9.12% (active) |  | 0.618% (active) | 4.71% (active) | -21.4% (active) | 24.2% | 8.75% (active)
7 | Cc1nc(-c2ccccc2)cc2c(O)c(C(=O)N/N=C/c3ccc(N(C)C)cc3)[nH]c(=O)c12 | -11.6% (active) |  | 85.4% | 26.6% | 105% | 49.8% | 71% | 73.2% | 66.9%
8 | COc1ccc(/C=N/NC(=O)Cn2c(-c3ccc(S(C)(=O)=O)cc3)nc3cc(Cl)ccc32)cc1 | 9.21% (active) | 19.7% | 36.8% | 55.5% | 12.6% | 33.3% | -1.53% (active) | 36.8% | 5.86% (active)
9 | CC(C)(C)Nc1c(-c2c3ccccc3cc3ccccc23)nc2ccccn12 | 55% | 67.2% | 78.5% |  | 59.6% | 64.2% | 72.3% | 72% | 82.9%
10 | Cn1ncc2c(Nc3ccc(Br)cc3)nc(Nc3ccc(Br)cc3)nc21 | 23.2% | 59.6% | 56.9% | 51.9% | 78.1% | 48.9% | 68.2% |  | 21.5%
11 | COC(=O)c1ccc(CSc2nnc(-c3ccncc3)o2)cc1 | 102% |  | 104% | 99.5% | 102% | 98.9% | 112% | 107% | 104%
12 | COc1ccc(C2=NC(=O)NC2c2ccc(OC)cc2)cc1 (stereo not given) | 57.4% | 97.6% | 77.8% | 74.8% | 66.4% | 77.8% | 69% |  | 1.85% (active)
13 | CN1CCC(=C2c3ccccc3C=Cc3ccccc32)CC1 | 72.7% | 85.4% | 108% | 72.9% | 97.6% | 72.7% | 104% |  | 75.6%
14 | C[C@@H](C[C@H](CCOCc1cccnc1)c1ccccc1)c1cc2ccccc2o1 | 75% | 88.6% | 87.8% | 81.6% | 84.7% | 83.8% | 94% | 85.1% | 97.9%
15 | O=C1C(Cl)C(c2ccccc2Cl)N1n1cnnc1 (stereo not given) | 102% | 96.2% | 91.4% |  | 77.3% | 91.5% | 102% | 87.6% | 106%
16 | CCOc1ccc(S(=O)(=O)c2ccc(C)cc2)c2c1no[n+]2[O-] | 67.9% | 90.7% | 99.1% | 67.5% | 77.4% |  | 85.2% | 78.4% | 71.8%
17 | C#CC[C@H](N)C(=O)O | 106% [20 µM] | 99.2% [20 µM] | 93.2% [20 µM] |  | 105% [20 µM] | 106% [20 µM] | 111% [20 µM] | 111% [20 µM] | 108% [20 µM]
18 | O=[N+]([O-])c1cccc(/C=C/c2ccccn2)c1 | 51.7% |  | 96.2% | 70.5% | 94% | 86.7% | 59.4% |  | 81.2%
19 | Cc1cnc(Nc2ccc(OCCN3CCCC3)cc2)nc1NCc1ccco1 | 50.7% | 95.1% | 78.1% | 59.4% | 108% | 71% | 82.7% | 80.3% | 101%
20 | COc1cc(-c2cc(-c3ccc(Nc4nc(Nc5ccccc5)nc(Nc5ccc(Cl)cc5)n4)cc3)nc(N)n2)cc(OC)c1OC | 40.1% |  | 70% | 49.9% | 113% | 39.2% | 63.8% |  | 50.9%
21 | NC(=O)c1c(NC(=O)c2ccc(C(F)(F)F)cc2Cl)sc2c1CCC(=O)C2 | -22.7% (active) | 10.2% | -41.9% (active) | -74.7% (active) | -6.73% (active) | -39.2% (active) | -57.4% (active) | -7.87% (active) | -13.9% (active)
22 | COC1(CC[C@@H](C)COC2OC(CO)C(O)C(O)C2O)O[C@H]2C[C@H]3[C@@H]4CC=C5C[C@@H](OC6OC(CO)C(OC7OC(C)C(O)C(O)C7O)C(O)C6OC6OC(C)C(O)C(O)C6O)CC[C@]5(C)[C@H]4CC[C@]3(C)[C@H]2[C@@H]1C (stereo not given in full) | -56.3% (active) | -64.6% (active) | -86.6% (active) | -64.7% (active) | -71.8% (active) | -78.6% (active) | -73.6% (active) |  | -75.6% (active)
23 | C[C@H]1[C@H](C)CC[C@]2(C(=O)N3CCN(C)CC3)CC[C@]3(C)C(=CC[C@@H]4[C@@]5(C)C/C(=C/c6cccnc6)C(=O)C(C)(C)[C@@H]5CC[C@]43C)[C@H]12 | -59.3% (active) |  | -77.8% (active) | -24.9% (active) | -89.5% (active) | -69.2% (active) | -93.2% (active) | -30.7% (active) | -75.1% (active)
24 | CCn1nc(C#Cc2c(C)ccc3c(Nc4ccc(Cl)cc4)nccc23)c2c(N)ncnc21 | 2.72% (active) | 7.01% (active) | 25.1% | 41.5% | -3.61% (active) | 12.5% | 7% (active) | 0.71% (active) | 11.6%
25 | O=c1[nH]c(=O)n(C2CC(O)C(CO)O2)cc1CO (stereo not given) | 98.9% | 99.9% | 29.7% | 107% | 107% | 124% | 113% |  | 4.34% (active)
26 | CC(C)n1nc(C#Cc2cccc(O)c2)c2c(N)ncnc21 | -46.9% (active) | -36.4% (active) | -43% (active) |  | -62.6% (active) | -68.8% (active) | -19.6% (active) | -28.8% (active) | -29.2% (active)
27 | COc1cc(/C=C/C(=O)c2ccc(Nc3nc(Nc4ccccc4)nc(Nc4ccc(Cl)cc4)n3)cc2)cc(OC)c1OC | -4.87% (active) | 41.1% | 55.1% |  | 79.5% | 54.8% | 48% |  | 21.8%
28 | COc1ccc(/C=C(\C#N)n2nnc3cc(F)c(F)cc32)c(OC)c1OC | 41.6% | 67.6% | 98% |  | 88.6% | 68.8% | 58.2% | 66.2% | 72.7%
29 | CCCCNC(=O)NS(=O)(=O)c1ccc(N2N=C(c3ccc(C)cc3C)CC2c2ccc(N(C)C)cc2)cc1 (stereo not given) | 34.2% | 57.7% | 84.6% |  | 97.7% | 89.9% | 51.2% | 88.1% | 46.8%
30 | CC1=CC(=O)C(C(C)C)=CC1=Nc1cc(Br)c(O)c(Br)c1 | -8.71% (active) | 31.1% | 29.4% |  | 19.6% | 22.9% | -9.25% (active) |  | 
